# Measurements taken from PubChem BioAssay AID449762 (Southern Research Specialized Biocontainment Screening …, 2010).
# About 1,900 (0.58%) of roughly 330,000 compounds were called active. Another 4% or so got no clear call; they are omitted. Not all results are given here. Potency and affinity values are given separately. Unmarked numbers belong to inactive results. Cut-off read from the data, not from the text of the source: inconclusive = inhibition above about 70% without an active follow-up result; inactive = below that.
# Assay: M. tuberculosis growth inhibition, HTS (AID 449762);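 note: bacterial growth assessed after seven days of incubation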
# Conditions: M. tuberculosis H37Rv growth inhibition, 7H9 media; at 25 µM; active compounds read high
row,Structure (SMILES),inhibition [%]
1,CN1CCN(C(=O)/C(=C/c2ccc(F)cc2)c2ccsc2)CC1,-3.93
2,CCS(=O)(=O)C1=NN2C(=N)/C(=C\c3ccc(OC(=O)c4ccco4)c(OC)c3)C(=O)N=C2S1,3.16
3,COc1cc(/C=C2\C(=N)N3N=C(S(=O)(=O)CC(C)C)SC3=NC2=O)ccc1OC(=O)c1ccco1,0.47
4,Cc1cc(C)c(NS(=O)(=O)c2ccc(Cl)c(C(=O)O)c2)c(C)c1,-6.92
5,O=C(NCCCNc1ccc([N+](=O)[O-])cc1)C(F)(F)F,-6.92
6,CCn1c(COc2ccc(OC)cc2)nnc1SCc1nc2ccccc2c(=O)[nH]1,-7.06
7,Cc1oc(-c2cccc(C(F)(F)F)c2)nc1CN1CCN(c2ccccn2)CC1,63.4
8,CCN(CC)c1ccc(/C=N\N2CCN(Cc3ccc(C)cc3)CC2)cc1,38
9,O=C(NC(=S)NNC(=O)c1cc2ccccc2cc1O)c1ccco1,2.19
10,COc1ccc(C(=O)NC(=S)NNC(=O)c2ccco2)cc1,70.2
11,CCOc1ccc(/C=N/NC(=O)C(C)N(c2ccc(OC)cc2)S(C)(=O)=O)cc1 (centres undefined),-10.4
12,Cc1ccc(N(CCC#N)C(=O)COC(=O)c2nc3nc(C)cc(C)n3n2)cc1,-2.21
13,Cc1nc(N2CCN(c3ccccn3)CC2)c2c(C)c(C(=O)N3CCN(c4ccccc4F)CC3)sc2n1,61.9
14,Cc1nc(N2CCN(c3ccccn3)CC2)c2c(C)c(C(=O)N3CCN(c4cccc(Cl)c4)CC3)sc2n1,60.4
15,CCCC(=O)Nc1nc2ccc(C(=O)OCC)cc2s1,-1.4
16,O=C(CN1C(=O)C2CCCCC2C1=O)OCn1nnc2ccccc2c1=O (centres undefined),2.65
17,O=C(CNC(=O)C1CCCCC1)OCn1nnc2ccccc2c1=O,12.9
18,COc1ccc(C)cc1NC(=O)CCCN1C(=O)CN(C)C1=O,4.23
19,CCN1CCN(C(=O)c2ccc(N3CC4CC(C3)c3cccc(=O)n3C4)c([N+](=O)[O-])c2)CC1 (centres undefined),2.16
20,Cc1ccc(CNC(=O)c2ccc(S(=O)(=O)N(C)C)cc2)n1C,3.61
21,CC1(C)Cc2c(sc(NC(=O)c3ccc(C(=O)c4ccccc4)cc3)c2C#N)C(C)(C)N1,2.99
22,COC(=O)c1c(NC(=O)c2ccccc2)sc2c1CC(C)(C)NC2(C)C,-11.2
23,COc1ccc(C2Nc3ccccc3C(=O)N2c2ccc(C)cc2)cc1COc1ccccn1 (centres undefined),-5.39

row,Structure (SMILES),inhibition [%]
1,Cc1ccc(C)c(S(=O)(=O)N2CCN(CC(=O)Nc3cc(C)on3)CC2)c1,1.82
2,O=C(N/N=C/c1ccc[nH]1)c1cccnc1,-9.86
3,O=C(N/N=C/c1ccc[nH]1)c1cccc(Br)c1,47
4,COc1ccc(CCNC(=O)C2CCCN2S(=O)(=O)c2ccc(F)cc2)cc1OC (centres undefined),0.4
5,O=C(CN(Cc1ccco1)C(=O)Cn1nnc(-c2cccs2)n1)NCc1ccccc1,4.1
6,COC/C=C/C1=CC2=CC(=O)C(C)(OC(=O)c3cnc4ccccc4n3)C(=O)C2=CN1c1ccc(CO)cc1 (centres undefined),3.29
7,O=C(c1ccc2c(=O)n(Cc3ccccc3)c(=S)[nH]c2c1)N1CCCC1,-3.86
8,CC(CCN1CCC(n2nccc2NC(=O)c2ccccc2Cl)CC1)c1ccccc1 (centres undefined),15.6
9,Cc1nc(SCc2ccccc2F)c2cnn(-c3ccccc3)c2n1,9.04
10,Cc1ccc(-c2nc(C(=O)NCCCN3CCOCC3)cc3c2[nH]c2ccccc23)cc1,-3.27
11,COc1cccc(-c2nc(C(=O)NCCCN3CCOCC3)cc3c2[nH]c2ccccc23)c1,-10
12,Cc1ccc(OCCn2ncc3ccccc3c2=O)c(C)c1,9.3
13,ON=C1c2cc(OCCN3CCCCC3)ccc2-c2ccc(OCCN3CCCCC3)cc21,7.74
14,COc1ccc2c(c1)C(=NO)c1cc(OC)ccc1-2,-4.82
15,CC1CCCC(C)N1C(=O)COC(=O)c1ccccc1O (centres undefined),2.65
16,O=c1[nH]c2ccccc2nc1-c1ccccc1,-0.96
17,O=c1[nH]c2ccccc2nc1-c1ccc(Cl)cc1,2.14
18,O=C(N/N=C/C=C/c1ccco1)C(O)c1ccccc1 (centres undefined),50.7
19,O=C(CCCCCCCC(=O)c1ccccc1)c1ccccc1,4.08
20,O=C(CCCCCCC(=O)c1ccccc1)c1ccccc1,-5.92
21,COCC(=O)NC1(c2nnnn2CCOC(=O)Nc2ccc(Cl)cc2)CCCCC1,-9.42
22,S=C(Nc1ccccc1Cl)Nc1ccc(Cl)cc1Cl,-2.8
23,S=C(NCCNC(=S)Nc1ccccc1Cl)Nc1ccccc1Cl,4.51

row,Structure (SMILES),inhibition [%]
1,CCC(Sc1nnc2c3ccccc3n(CC)c2n1)C(=O)Nc1sc2c(c1C#N)CCCC2 (centres undefined),1.09
2,O=[N+]([O-])c1ccc(Nc2nc(N3CCOCC3)nc(N3CCOCC3)n2)cc1,-0.58
3,O=[N+]([O-])c1ccc(Nc2nc(NCCO)nc(N3CCCC3)n2)cc1,7.94
4,S=C(Nc1ccccc1Cl)N(CCCN1CCOCC1)Cc1ccco1,0.76
5,Cc1ccc2nc(-c3cccc(Br)c3)cc(C(=O)NC3CC3)c2c1,-6.86
6,Cc1ccc(-c2cc(C(=O)NC3=NCCS3)c3cc(Br)ccc3n2)o1,8.99
7,CCN(Cc1ccccc1)C(=O)COC(=O)c1cc(S(=O)(=O)Nc2c(C)n(C)n(-c3ccccc3)c2=O)ccc1C,5.3
8,CCCCCN(C(=O)CCCSc1nncs1)c1c(N)n(CCCC)c(=O)[nH]c1=O,3.89
9,CN(C)c1ccc(/C=C/[N+](=O)[O-])cc1,39
10,CCN(CC)c1ccc(/C=C/[N+](=O)[O-])cc1,0.21
11,Cc1ccc(/C=N/NC(=O)c2csc(C)c2)o1,4.06
12,O=[N+]([O-])c1ccc(Sc2cccc3cccnc23)c([N+](=O)[O-])c1,65.5
13,O=c1cc(-c2ccccc2)nc(Sc2ccc([N+](=O)[O-])cc2[N+](=O)[O-])[nH]1,57.1
14,O=C(O)c1cc(N2C(=O)C3C4C=CC(C4)C3C2=O)ccc1NCc1cccnc1 (centres undefined),4.01
15,CCN(c1cc(C)cc(C)c1)S(=O)(=O)c1nnc(NC(=O)C(C)(C)C)s1,5.8
16,N/C(=N\OS(=O)(=O)c1cc(Cl)ccc1Cl)c1ccncc1,1.49
17,Cc1ccc(-c2c(C(=O)N/N=C/c3ccc(OC(C)C)cc3)nnn2-c2nonc2N)cc1,5.21
18,Cc1oc(-c2cccc(Cl)c2)nc1CN1CCC(C(=O)N2CCN(c3ccccn3)CC2)CC1,16.8
19,CCN1CCN(C(=O)C2CCN(Cc3nc(-c4cccc(Cl)c4)oc3C)CC2)CC1,-0.4
20,C=CCn1c(O)c(C(C)=NCCc2ccccc2)c(=O)[nH]c1=O,-9.8
21,COc1cccc(NC(=O)c2cc(CN3C(=O)c4ccccc4C3=O)ccc2OC)c1,-11.3
22,Cc1cc(C)cc(C(=O)O/N=C(\N)c2ccc(Br)cc2)c1,2.33
23,Cc1ccc(C(=O)O/N=C(\N)c2ccc(Br)cc2)cc1,17.7

row,Structure (SMILES),inhibition [%]
1,Cc1ccc(-c2csc3ncnc(NCCC(=O)O)c23)cc1C,3.2
2,COC(=O)C1=C(C)N(C)C(=O)NC1c1cc2c(cc1Br)OCO2 (centres undefined),-1.06
3,Nc1nc(CN2CCN(c3cccc(Cl)c3)CC2)nc(N2CCCc3ccccc32)n1,34.9
4,COc1cccc(N2CCN(Cc3nc(N)nc(N4CCCc5ccccc54)n3)CC2)c1,55.4
5,O=S(=O)(Cc1cc(Cl)nc(-c2ccncc2)n1)c1ccccc1,3.28
6,Cc1ccn2c(NC3CCCC3)c(-c3ccncc3)nc2c1,-13.9
7,Cc1ccn2c(NC3CCCCC3)c(-c3cccc(SC4CCCCC4)c3)nc2c1,48.6
8,CC(C)CC(NS(=O)(=O)c1ccc2c(c1)oc(=O)n2C)C(=O)NCc1cccnc1 (centres undefined),-12.4
9,COCCCN1C(=O)c2ccc(C(=O)Nc3cccc(OC)c3)cc2C1=O,-8.36
10,COc1ccc(CCNC(=O)c2ccc([N+](=O)[O-])cc2Cl)cc1OC,-2.83
11,CCc1cc(C(=O)NC2CCCN(Cc3ccccc3F)C2)n(C)n1 (centres undefined),6.68
12,CC(C)CN(C(=O)CCC(=O)OC(C)C(=O)Nc1cccc(C#N)c1)c1c(N)n(CC(C)C)c(=O)[nH]c1=O (centres undefined),-4.92
13,COC(=O)CSc1nnc(COc2ccc3ccccc3c2)o1,-6.41
14,CCOC(=O)CSc1nnc(COc2ccc3ccccc3c2)o1,6.46
15,COc1ccc(N2CCN(C(=O)CCS(=O)(=O)c3ccc4c(c3)NC(=O)C(C)S4)CC2)cc1 (centres undefined),6.18
16,Cc1ccc(C(=O)Oc2ccc(Br)cc2C(=S)N2CCOCC2)cc1,11.3
17,O=Cc1c(NCc2ccc(Cl)cc2)c2ccccc2[nH]c1=O,2.94
18,CCCN(CC(=O)Nc1ccccc1OC)C(=O)CCC(=O)c1ccc(OCC)cc1,3.5
19,CSc1ccc(CNC(=O)C2Cc3cc(S(=O)(=O)N4CCCC4)ccc3N2C(C)=O)cc1 (centres undefined),2.84
20,CCc1ccc(CNC(=O)C2Cc3cc(S(=O)(=O)N4CCCC4)ccc3N2C(C)=O)cc1 (centres undefined),-2.81
